High-throughput results from PubChem.
In the library only some 0.88% were active in any assay of this set; here they are far more common.
WRN helicase inh-1 = qHTS for Inhibitors of WRN Helicase; 360,000 tested, 0.46% active; Bifunctional 3'-5' exonuclease/ATP-dependent helicase WRN (Homo sapiens), Q14191; WRN helicase unwinding, fluorescent forked duplex, kinetic; Potency, µM (top dose mostly 114 µM), without a hit: top-dose activity change, negative = inhibition, most hits filed as inhibitors; further: on the % scale 0 is the no-effect control and ±100 the full control effect; nearly all actives have a fitted effect of over 55% in size
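Enzyme (20 nM final) and test compound sit together 15 min at room temperature before substrate addition. Substrate is a single-forked duplex oligonucleotide (100 nM) labelled with fluorophore and quencher, with 2 mM ATP; helicase unwinding raises red fluorescence, read kinetically.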
KAT2A inh = qHTS Assay for Inhibitors of GCN5L2. GCN5L2 HAT assay, ThioGlo1 CoA-SH fluorescence. Potency, µM (top dose mostly 58.9 µM), for the others: at the highest dose activity change, negative = inhibition, most hits filed as inhibitors. 390,000 tested, 0.21% active; further: on the % scale 0 is the no-effect control and ±100 the full control effect
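ThioGlo1-coupled HAT assay: 20nM GCN5L2, 70uM acetyl-CoA, 75uM H3(1-25) peptide, pH 7.5. Fluorescence read at 340/540nm at start and after 20 min at room temperature.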
APEX1 inh = qHTS Assay for Inhibitors of the Human Apurinic/apyrimidinic Endonuclease 1 (APE1). DNA repair nuclease/redox regulator APEX1 (Homo sapiens), P27695. recombinant APE1, TAMRA/BHQ-2 abasic DNA cleavage fluorescence. Potency, µM (series often up to 65.8 µM), without a hit: at the top dose activity change, negative = inhibition, most hits filed as inhibitors. 350,000 tested, 0.35% active;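 further: plate controls were vehicle for no effect and reference inhibitor for full effect; nearly all actives have a fitted effect of over 55% in size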
Target sequence (P27695 whole entry, looked up): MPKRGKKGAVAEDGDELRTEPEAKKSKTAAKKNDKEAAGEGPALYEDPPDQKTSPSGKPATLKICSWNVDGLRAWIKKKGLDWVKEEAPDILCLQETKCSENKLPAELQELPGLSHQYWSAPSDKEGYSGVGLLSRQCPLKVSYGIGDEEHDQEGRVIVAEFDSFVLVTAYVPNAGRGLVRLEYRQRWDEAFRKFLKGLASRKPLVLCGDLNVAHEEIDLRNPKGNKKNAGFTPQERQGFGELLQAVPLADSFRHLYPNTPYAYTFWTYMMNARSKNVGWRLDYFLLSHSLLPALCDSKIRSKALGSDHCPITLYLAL
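Incision of a quenched TAMRA/BHQ-2 THF abasic-site duplex (50 nM) by 0.75 nM APE1, after 15 min compound preincubation, measured as fluorescence increase over three 60 s reads. Values normalized to buffer, DMSO and NSC13755 control wells.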
ERG Ets-DNA blk = qHTS for Small Molecule Inhibitors of the ERG Ets/DNA interaction; fluorescence polarization, His-ERG Ets domain / labelled DNA; 370,000 tested, 0.028% active; Potency, µM (titrated, usually from 76.9 µM), for the others: at the highest dose FP activity, negative = inhibition, hits mostly inhibitors; active means well fitted inhibition curve with a large enough effect in the polarisation, with a control signal flat; inconclusive means small, poorly fitted or top-dose-only effect, or effect the other way, or a change in a side signal; inactive means no such curve, though single readings can be large or run the other way; the % refers to the polarisation;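 further: polarization taken with two DNA probes labelled with fluorescein and Texas red; % of control where 0% means no effect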
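His-tagged ERG Ets domain (1 uM in the protein solution; 300mM KCl, 50mM Tris-HCl, 1mM EDTA, 1mM DTT, pH 7.5) received compound, then a probe mix of 5 nM fluorescein-DNA and 100nM Texas-615-DNA. Fluorescence polarization was read for both dyes.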
BLM helicase inh-1 = qHTS Assay for Inhibitors of Bloom's syndrome helicase (BLM); RecQ-like DNA helicase BLM (Homo sapiens), P54132; recombinant BLM DNA unwinding, fluorescence dequenching; Potency, µM (highest dose often 56.1 µM), for the others: at the highest dose activity change, negative = inhibition, usual class: inhibitors; 350,000 tested, 0.2% active; AID 2528, 2010;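 further: plate controls were vehicle for no effect and no enzyme for full effect; nearly all actives have a fitted effect of over 35% in size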
RECQ1 helicase = qHTS Assay for Inhibitors of RecQ-Like Dna Helicase 1 (RECQ1). ATP-dependent DNA helicase Q1 (Homo sapiens), P46063. AID 2549, 2010. 240,000 tested, 0.54% active. Potency, µM (top dose mostly 57.3 µM), inactives show at the highest dose activity, negative = inhibition, most hits filed as inhibitors. RECQ1 DNA unwinding, red fluorescence kinetic read;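 further: plate controls were vehicle for no effect and no enzyme for full effect; nearly all actives have a fitted effect of over 30% in size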
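RECQ1T1 50 nM; forked duplex (20 bp + 30-nt ss tails) 200 nM, ATP 2 mM final; pH 8.0, 2 mM MgCl2, 2.5 ug/ml poly(dI-dC); 15 min compound preincubation; discontinuous kinetic read over 2 h at RT.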
WRN helicase inh-2 = qHTS for Inhibitors of WRN Helicase: Confirmatory Assay for Cherry-picked Compounds; Potency, µM (series often up to 57.1 µM), without a hit: at the highest dose activity, negative = inhibition, usual class: inhibitors; 610 tested, 63% active; WRN helicase DNA unwinding, fluorescence kinetic; shares compounds with WRN helicase inh-1; further: nearly all actives have a fitted effect of over 65% in size
TO displacement = qHTS for Inhibitors of WRN Helicase: Thiazole Orange DNA Binding Counterscreen. shares compounds with WRN helicase inh-1. 610 tested, 10% active. Potency, µM (titrated, usually from 57.1 µM), for the others: at the highest dose activity change, negative = inhibition, most hits filed as inhibitors. thiazole orange DNA binding displacement, fluorescence;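 further: drop in dye fluorescence marks compound binding to DNA; on the % scale 0 is the no-effect control and ±100 the full control effect; nearly all actives have a fitted effect of over 60% in size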
BLM helicase inh-2 = qHTS for Inhibitors of WRN Helicase: BLM Helicase Counterscreen for WRN Inhibitors | shares compounds with WRN helicase inh-1 | Recombinant BLM helicase DNA unwinding, red fluorescence | Potency, µM (doses to about 57.1 µM), for inactives: at the highest dose activity change, negative = inhibition, actives largely listed as inhibitors | 610 tested, 60% active | AID 720503, 2013; further: nearly all actives have a fitted effect of over 60% in size
* = called active by the depositor; [ ] = another dose, or the depositor's remark. Unless noted, the call rests on the fitted dose curve; in most records, active means well fitted curve in the direction sought with a large enough effect; inconclusive means small, poorly fitted or top-dose-only effect, or another doubt; inactive means no such curve, though single readings can be large; an effect the other way counts as inactive or inconclusive. Potency means the concentration at half of the fitted maximal effect.

How did CCOc1ccc(C=C2C(=O)NC(=S)NC2=O)cc1OCC do in these assays?
WRN helicase inh-1: inconclusive; ERG Ets-DNA blk: 17%

How did CCOc1cc(C=C2C(=O)NC(=O)NC2=O)ccc1OCC(=O)N1CCOCC1 do in these assays?
WRN helicase inh-1: inconclusive; KAT2A inh: 1%; APEX1 inh: -1%; ERG Ets-DNA blk: -8%; BLM helicase inh-1: 4%; RECQ1 helicase: -4%; WRN helicase inh-2: -4%; TO displacement: -3%; BLM helicase inh-2: -11%

How did COC1C(O)C(C)OC(OC2C(Oc3cccc4c(O)c5c(=O)oc6ccc(C)c7c(=O)oc(c34)c5c67)OC(C)C(O)C2O)C1O (centres undefined) do in these assays?
WRN helicase inh-1: inconclusive; WRN helicase inh-2: 19µM*; TO displacement: inconclusive; BLM helicase inh-2: 63%

How did O=C1NC(=O)C(=Cc2c(Cl)cccc2Cl)C(=O)N1 do in these assays?
WRN helicase inh-1: 35µM*; WRN helicase inh-2: 0%; TO displacement: -3%; BLM helicase inh-2: -4%

What do the screens show for `O=C1NC(=S)N(C2CC2)C(=O)/C1=C/c1ccc2c(c1)CCN2CCCCl`?
WRN helicase inh-1: 3µM*; KAT2A inh: -11%; APEX1 inh: inconclusive; ERG Ets-DNA blk: 4%; BLM helicase inh-1: inconclusive; RECQ1 helicase: inconclusive; WRN helicase inh-2: 12µM*; TO displacement: inconclusive; BLM helicase inh-2: 7.6µM*

How did NC1CCCCC1N (centres undefined) do in these assays?
KAT2A inh: 20%; APEX1 inh: -2%; BLM helicase inh-1: -5%; RECQ1 helicase: -10%

How did CC(C)(Cl)Cl do in these assays?
APEX1 inh: 1%; RECQ1 helicase: -7%

What do the screens show for `COc1ccc(-c2nc3ccccc3c(=O)n2-c2ccc(OC)cc2)cc1`?
WRN helicase inh-1: -7%; KAT2A inh: -4%; APEX1 inh: 24%; ERG Ets-DNA blk: 6%; BLM helicase inh-1: -6%; RECQ1 helicase: inactive

How did OCc1cccc[n+]1CCc1ccccc1 do in these assays?
WRN helicase inh-1: -4%; ERG Ets-DNA blk: 26%
